Screening results (PubChem)
Only a selection was taken, and hits are over-represented in it overall.
RBX1-CUL1 inh = human ROC1-CUL1 E3 ligase inhibition; P62877+Q13616; in vitro K48 di-Ub FRET, acceptor:donor ratio, 45 min; inhibition, % at 10 µM; hit rate 0.6% among 140,000; in the data active = inhibition above about 25%
Target sequence (P62877 whole entry, looked up): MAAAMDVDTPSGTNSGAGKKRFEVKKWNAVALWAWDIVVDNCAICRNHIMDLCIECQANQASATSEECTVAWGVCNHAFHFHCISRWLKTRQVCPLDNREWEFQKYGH
Target sequence (Q13616 whole entry, looked up): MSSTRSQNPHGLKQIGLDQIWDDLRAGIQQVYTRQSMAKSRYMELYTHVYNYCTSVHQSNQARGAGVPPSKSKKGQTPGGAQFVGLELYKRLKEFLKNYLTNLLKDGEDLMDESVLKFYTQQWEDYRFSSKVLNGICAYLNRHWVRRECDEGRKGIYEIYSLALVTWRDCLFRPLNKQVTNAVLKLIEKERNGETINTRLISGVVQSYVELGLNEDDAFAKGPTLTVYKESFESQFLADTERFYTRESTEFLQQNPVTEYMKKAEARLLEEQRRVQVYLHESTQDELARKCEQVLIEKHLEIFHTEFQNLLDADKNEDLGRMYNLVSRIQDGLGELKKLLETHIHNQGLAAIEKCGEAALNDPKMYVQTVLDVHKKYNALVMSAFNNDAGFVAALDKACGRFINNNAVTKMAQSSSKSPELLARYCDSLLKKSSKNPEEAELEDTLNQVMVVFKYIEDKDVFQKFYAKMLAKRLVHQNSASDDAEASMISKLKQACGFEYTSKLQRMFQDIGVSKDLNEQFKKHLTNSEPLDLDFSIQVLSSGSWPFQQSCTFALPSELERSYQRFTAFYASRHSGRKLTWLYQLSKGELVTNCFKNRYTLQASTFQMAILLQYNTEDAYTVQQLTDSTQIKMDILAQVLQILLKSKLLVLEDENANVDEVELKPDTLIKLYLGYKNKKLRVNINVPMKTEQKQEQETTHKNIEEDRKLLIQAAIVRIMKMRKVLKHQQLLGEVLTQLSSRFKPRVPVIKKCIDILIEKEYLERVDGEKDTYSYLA
Starred values were filed as active, the others as inactive.

`COc1cccc(CNc2ncn[nH]2)c1` gave RBX1-CUL1 inh 4.
`O=C(c1coc(COc2cccc3cnccc23)n1)N1CCCC1` gave RBX1-CUL1 inh 1.
O=C(c1ccoc1)N1CCCC(CCc2ccccc2)C1 (stereo not given) was read as RBX1-CUL1 inh 9.
`CC1CN(Cc2ccc3ncccc3c2)Cc2cc(Cl)ccc2O1` (stereo not given) gave RBX1-CUL1 inh 0.
Screening Cc1oc(-c2ccoc2)nc1CN1C[C@]2(C)C[C@H]1CC(C)(C)C2 returned RBX1-CUL1 inh 1.
`COC(=O)c1cc(NC(=O)CSc2nnc(Cc3ccccc3)o2)ccc1Cl` gave RBX1-CUL1 inh 11.
For CCOC(=O)c1ccc(N2C(=O)c3ccc(C(=O)Nc4ccc(O)cc4C(=O)O)cc3C2=O)cc1 the results were RBX1-CUL1 inh 69*.
`N#Cc1c(NC(=O)CSc2nnc(-c3ccncc3)n2-c2cccc(Cl)c2)sc2c1CCCC2` gave RBX1-CUL1 inh 2.
For CCOC(=O)c1c(NC(=O)Cc2ccc(Cl)cc2)sc(C(=O)N(C)C)c1C the results were RBX1-CUL1 inh 1.
CCN=C1CC=CC=C(C(=O)/C=C/c2ccccc2Br)C1=O was read as RBX1-CUL1 inh 36*.
COC(=O)[C@H]1O[C@H](c2ccccc2)O[C@H]1c1ccccc1 was read as RBX1-CUL1 inh 2.
CC1CCCC1OCC(O)CN1CCN(c2ccc(F)cc2)CC1 (stereo not given) was read as RBX1-CUL1 inh 2.
For CN(C)/C=C1\C=C2C(=O)c3ccccc3N2C1=O the results were RBX1-CUL1 inh 37*.
For O=C(COC(=O)c1ccc(NC(=O)c2ccc(Cl)cc2)cc1)c1cccc([N+](=O)[O-])c1 the results were RBX1-CUL1 inh 2.
`O=C(O)c1ccc(C2Nc3ccccc3-c3nnc(SCc4ccc(Cl)cc4)nc3O2)cc1` (stereo not given) gave RBX1-CUL1 inh 26*.
For CC(=O)NS(=O)(=O)c1ccc(-c2ccc(C=C3C(=O)NC(=S)NC3=O)o2)cc1 the results were RBX1-CUL1 inh 41*.
`Cc1ccc(C)c(/C=C2\C(=O)ON=C2c2ccccc2)c1` gave RBX1-CUL1 inh -1.
Screening O=C1C(=C2SCCCS2)CCCC/C1=C\C=C\c1ccccc1 returned RBX1-CUL1 inh 3.
Screening CCOC(=O)N1CCC(NC(=O)C2CC23CCN(C(=O)/C=C/c2ccc(F)cc2F)CC3)CC1 (stereo not given) returned RBX1-CUL1 inh 7.
`CSC1=N/C(=C\c2ccc(C(=O)O)cc2)C(=O)S1` gave RBX1-CUL1 inh 50*.
For CCOC(=O)C1=NN(c2ccccc2)C(=O)/C1=C\c1ccc(F)cc1 the results were RBX1-CUL1 inh 6.
For Cn1c(SCCc2ccccc2)nc2c(c1=O)C1(CCCC1)Cc1ccccc1-2 the results were RBX1-CUL1 inh -5.
For C=CCOc1ccccc1[C@@H]1C[C@H]2CN(Cc3cccnc3)C(=O)[C@]23CCCN13 the results were RBX1-CUL1 inh -8.
Cc1ccc(NCc2nnc(SCC(=O)Nc3ccc(C)c(C)c3)o2)c(C)c1 was read as RBX1-CUL1 inh -2.
Cc1c(/C=C2/C(=O)NC(=S)N(c3cccc(Cl)c3Cl)C2=O)c2ccccc2n1C was read as RBX1-CUL1 inh -5.
For COc1cc(/C=C2\C(=O)NN(c3ccccc3)C2=O)cc(Cl)c1OCCCOc1cccc(C)c1 the results were RBX1-CUL1 inh 23.
COc1ccc(OC)c(S(=O)(=O)N(C)CC(=O)NC2CC2)c1 was read as RBX1-CUL1 inh 5.
`CCc1oc2ccccc2c(=O)c1C(=O)c1ccc(C)cc1` gave RBX1-CUL1 inh -7.
Screening CCOC(=O)c1cccc(-n2c(C)cc(/C=C3\C(=O)NC(=O)N(c4ccc(C)c(C)c4)C3=O)c2C)c1 returned RBX1-CUL1 inh 1.
For Cc1cccc2nc(=O)c3c(=O)[nH]c4ccccc4c3n12 the results were RBX1-CUL1 inh 3.
COc1ccc(CC(=O)NCc2nc(-c3ccc(NC(=O)Cc4ccccc4)cc3)oc2C)cc1 was read as RBX1-CUL1 inh 5.
`CC1CCc2c(sc3nnn(CC(=O)Nc4cccc5ccccc45)c(=O)c23)C1` (stereo not given) gave RBX1-CUL1 inh -3.
Screening Cc1ccc(CCC(=O)N2CCC(Cn3cc(CO)nn3)CC2)cc1C returned RBX1-CUL1 inh 0.
For COc1cccc2c1OCC(NCC1(c3ccccc3)CCOCC1)C2 (stereo not given) the results were RBX1-CUL1 inh 7.
COc1ccccc1NC(=O)c1c(NCc2ccc(C)o2)sc2c1CCCCC2 was read as RBX1-CUL1 inh 24.
Screening COc1ccc(C(=O)c2coc3c2C(=O)C(=O)C(Br)=C3)cc1 returned RBX1-CUL1 inh 102*.
For O=C1NC(=Nc2ccccc2Cl)S/C1=C\c1ccc(-c2ccc(Cl)cc2)o1 the results were RBX1-CUL1 inh -8.
CCOc1ccc(C(=O)Nc2cccnc2Cl)cc1 was read as RBX1-CUL1 inh -7.
CC(C(=O)OCC(=O)c1ccc(-c2ccccc2)cc1)N1C(=O)c2c(Cl)c(Cl)c(Cl)c(Cl)c2C1=O (stereo not given) was read as RBX1-CUL1 inh 4.
`COC(=O)[C@@H]1C(c2ccccc2)N=C(c2ccccc2)[C@H]1C` (stereo not given in full) gave RBX1-CUL1 inh 3.
`Nc1cc2nsnc2cc1Br` gave RBX1-CUL1 inh 96*.
Screening Cc1ccccc1C1(CC(=O)N2CCN(C3CCCCC3)CC2)CC(=O)N(Cc2cccnc2)C1=O (stereo not given) returned RBX1-CUL1 inh -4.
`CN1CCC2=NC(=S)C(C#N)=C(c3ccc(F)cc3)C2C1` (stereo not given) gave RBX1-CUL1 inh 97*.
Cc1nn(-c2nc3ccccc3[nH]2)c2c1C(=O)CC(C)C2 (stereo not given) was read as RBX1-CUL1 inh 1.
`CC1C(=NC(=O)CSc2nnc(Cc3ccccc3)o2)C(=O)N(c2ccccc2)N1C` (stereo not given) gave RBX1-CUL1 inh -1.
Screening CC(=O)c1cccc(NC(=O)c2ccc(Cl)c(S(=O)(=O)N3CCOCC3)c2)c1 returned RBX1-CUL1 inh 34*.
`CC1=NN(c2nc(-c3ccccc3)cs2)C(=O)C1N=Nc1cc(Cl)ccc1Cl` (stereo not given) gave RBX1-CUL1 inh 1.
For CN1C(=O)c2ccccc2C(O)c2ccccc21 (stereo not given) the results were RBX1-CUL1 inh -2.
CCn1ncc(/C=C/C(=O)c2ccccc2)c1C was read as RBX1-CUL1 inh 1.
Screening CC(c1ccccc1)N1C(=O)c2ccc(C(=O)Nc3ccc(Br)cc3C(=O)O)cc2C1=O (stereo not given) returned RBX1-CUL1 inh 39*.
`CSC1=N/C(=C\c2cc(Br)ccc2OCC(=O)O)C(=O)S1` gave RBX1-CUL1 inh 50*.
O=C(O)c1ccc(N2C(=O)c3cccc4c([N+](=O)[O-])ccc(c34)C2=O)cc1O was read as RBX1-CUL1 inh -9.
`C=C(C)COc1ccccc1NC(=O)CC` gave RBX1-CUL1 inh 5.
Screening c1ccc(OCc2nnc3sc(-c4ccc5c(c4)OCCO5)nn23)cc1 returned RBX1-CUL1 inh 4.
For CCC(C)NC(=O)c1ccc(C)cc1 (stereo not given) the results were RBX1-CUL1 inh 1.
For CCCCCCCCCCCCCCCCCCN(C)c1ccc(/C=C/c2cc[n+](C)cc2)cc1 the results were RBX1-CUL1 inh 7.
For CN1C(=O)NC(=NCCCN2CCOCC2)C([N+](=O)[O-])C1=O (stereo not given) the results were RBX1-CUL1 inh 1.
Screening COc1cc(-n2nc(SC)c(C#N)c2N)nc(SC)n1 returned RBX1-CUL1 inh 2.
For CCOc1ccc(/C=C(/C#N)c2nc(-c3ccc(Cl)cc3Cl)cs2)cc1 the results were RBX1-CUL1 inh -10.
For CC(=O)N=C1C(=O)c2ccccc2C(=O)C1NCCOc1ccccc1 (stereo not given) the results were RBX1-CUL1 inh -4.
